M1 PAM parental = nonselective calcium activators in parental CHO-K1 cells, primary screen, counter-screen for M1 PAM project, cell-based, Fluo-8 calcium fluorescence, full deck, 1536-well | ATP EC20; 0% at ATP EC20, 100% at ATP max | activation, % at 3 µM | 360,000 compounds, 0.02% hits | AID 602247, 2012;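 active means activation above the run cutoff, the mean activation of all test compounds plus 3 SD, cut at about 40% in these data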;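 further: peak over basal fluorescence ratio in a 140 s read after ATP addition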
M1 antag = human M1 muscarinic receptor antagonists, primary screen, CHO-K1 cells, Fluo-8 calcium fluorescence, 1536-well; inhibition, % at 3 µM; Muscarinic acetylcholine receptor M1 (Homo sapiens), P11229; 360,000 compounds, 1.3% hits; CHO-K1 hM1, ACh EC80 antagonist;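 active means percent inhibition above its own plate's cutoff, namely the mean of that plate's compound wells plus 3 SD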;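 further: peak over basal fluorescence ratio during 140 s after agonist addition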
Target sequence (P11229 whole entry, looked up): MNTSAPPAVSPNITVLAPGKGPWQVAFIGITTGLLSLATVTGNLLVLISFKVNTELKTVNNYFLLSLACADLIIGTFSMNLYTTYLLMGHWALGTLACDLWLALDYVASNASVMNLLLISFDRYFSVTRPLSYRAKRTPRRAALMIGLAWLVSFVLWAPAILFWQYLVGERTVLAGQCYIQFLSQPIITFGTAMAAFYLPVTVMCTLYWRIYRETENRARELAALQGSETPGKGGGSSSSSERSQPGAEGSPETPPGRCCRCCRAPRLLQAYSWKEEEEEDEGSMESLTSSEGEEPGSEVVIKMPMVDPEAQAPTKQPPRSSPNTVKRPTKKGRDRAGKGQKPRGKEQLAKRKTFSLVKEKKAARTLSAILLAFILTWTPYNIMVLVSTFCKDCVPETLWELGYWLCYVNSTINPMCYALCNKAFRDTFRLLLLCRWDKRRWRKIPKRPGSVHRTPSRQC
CHO-K1 Ca ag = counter-screen for M1 agonists: effect in parental CHO-K1 cells; Fluo-8 calcium fluorescence; scaled to maximal ATP response, vehicle zero; activation, % at 3 µM; 360,000 compounds, 0.48% hits; in the data active means activation above about 15%;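 further: untransfected CHO-K1 host cells lacking M1 receptor as counterscreen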
CHO-K1 Ca antag = nonselective inhibitor or artifact in parental CHO-K1 cells; ATP-induced calcium, Fluo-8 fluorescence; inhibition, % at 3 µM; 360,000 compounds, 0.6% hits; AID 602250;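 active means inhibition above a per-plate cutoff, the plate's mean sample inhibition plus 3 SD, cut at about 24% in these data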
M1 PAM = human M1 muscarinic receptor positive allosteric modulators, primary screen, CHO-K1 cells, Fluo-8 calcium fluorescence, 1536-well; Muscarinic acetylcholine receptor M1 (Homo sapiens), P11229; CHO-K1 hM1, ACh EC20; 0% = ACh EC20, 100% = maximal ACh; activation, % at 3 µM; 360,000 compounds, 0.088% hits; AID 588819, 2011; in the data active means activation above about 19%, passing the limit was not always enough
M1 ag = human M1 muscarinic receptor agonists, primary screen, Fluo-8 calcium fluorescence, CHO-K1 cells, HTS; activation, % at 3 µM; AID 588814, 2011; 360,000 compounds, 0.33% hits; Muscarinic acetylcholine receptor M1 (Homo sapiens), P11229; CHO-K1 hM1, agonist mode; 0% DMSO, 100% acetylcholine EC100;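 active means activation above the run's mean compound activation plus 3 SD, cut at about 16% in these data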;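 further: peak over basal fluorescence ratio within a 140 s kinetic read after compound addition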
A number is an active result; – = inactive; · = no result shown. Hits are enriched below; roughly 2.4% of the tested compounds scored in any of these assays.

SMILES	M1 PAM parental	M1 antag	CHO-K1 Ca ag	CHO-K1 Ca antag	M1 PAM	M1 ag
CSc1ccccc1C(=O)C1CCCN(Cc2c(C)n(C)n(-c3ccccc3)c2=O)C1 (stereo not drawn)	–	79	–	–	–	–
CSCc1c(C(=O)OCC(=O)NC2CCCCC2)oc2ccccc12	–	–	–	–	–	–
FC(F)(F)c1cc(CCN2CCNC[C@@H]2c2ccccc2)cc(C(F)(F)F)c1	–	–	–	–	–	–
Cc1ccc2c(c1)C1CC(C)(O2)N(c2cccc(C(=O)N3CCN(c4ccccn4)CC3)c2)C(=O)N1 (stereo not drawn)	–	–	–	–	–	–
CCC1(c2ccccc2)NC(=O)N(CC(=O)NCC2COc3ccccc3O2)C1=O (stereo not drawn)	–	–	–	–	–	–
FC(F)(F)c1ccc(CN2C[C@@H]3C(c4ccc(C(F)(F)F)cc4)C4(c5cccnc5)CC3(C4)[C@H]2c2ccccc2)cc1 (stereo partly drawn)	–	–	–	–	–	–
COC(CNC(=O)c1ccc2c(c1)ncn2-c1ccc(C)cc1C)OC	–	–	17.5	–	–	–
Cc1cc(Br)ccc1NC(=O)CNC(=O)CSc1nccn1C	–	–	–	–	–	–
CC(=O)c1cccc(N=c2scc(-c3ccc(S(=O)(=O)N4CCOCC4)cc3)n2CCO)c1	–	–	–	32.4	–	–
CCS(=O)(=O)c1cc([N+](=O)[O-])c(Sc2ccccc2NC(C)=O)s1	–	–	–	–	–	–
COc1cccc(C2c3[nH]c4ccccc4c3CCN2Cc2cnc(C)s2)c1OC (stereo not drawn)	–	35	–	–	–	–
O=C(c1ccccc1F)N1CCN(Cc2ccc3c(c2)OCO3)CC1	–	–	–	–	–	–
CCc1ccccc1OCCCCN1CCCCC1	–	35.8	–	–	–	–
Cc1onc(-c2c(F)cccc2Cl)c1C(=O)Nc1cc(S(=O)(=O)N2CCCCC2)ccc1O	–	47	–	26	–	–
CN(CC(=O)Nc1ccc(Cl)cc1)C(=O)COc1ncnc2ccccc12	–	–	–	–	–	–
COc1cc(CN2CCN(C(c3ccccc3)c3ccccc3)CC2)cc(OC)c1OC	–	96	–	–	–	–
CN(C)CC(O)COC(c1ccc(Cl)cc1)c1ccc(Cl)cc1 (stereo not drawn)	–	40.9	–	–	–	–
O=C(CNC(=O)c1ccccc1)NCCc1ccc(O)c(O)c1	–	–	–	–	31	–
CCOc1ccc(/C=C/C(=O)c2ccccc2)cc1	–	–	–	–	–	–
CC(C)(C)OC(=O)NCCCCCc1nnc(SCC(=O)Nc2cccc(Cl)c2)o1	–	36	–	–	–	–
O=C(NNC(=S)NC(=O)c1ccccc1Cl)c1cccc([N+](=O)[O-])c1	–	–	–	–	–	19
CCOCCCNC(=O)C1c2ccccc2Oc2ccccc21	–	–	–	–	–	–
CCOC(=O)CN1C(=O)N[C@@H](c2cccc(F)c2)C(C(C)=O)=C1C	–	–	–	–	–	–
COc1ccccc1OCC(=O)NNC(=O)C1CCN(c2ncnc3sc(C)c(C)c23)CC1	–	–	–	–	–	–
CCOC(=O)C1CCCN(c2cc(=O)n(-c3ccccc3Cl)c(=O)[nH]2)C1 (stereo not drawn)	–	–	–	–	–	29
SMILES	M1 PAM parental	M1 antag	CHO-K1 Ca ag	CHO-K1 Ca antag	M1 PAM	M1 ag
O=C(CCCCCN1C(=O)CCC1=O)Nc1ccc(Cl)c(C(F)(F)F)c1	–	–	17.0	–	–	–
O=C(NCc1ccc(F)cc1)C(c1ccccc1)N(C(=O)c1csnn1)c1ccccc1 (stereo not drawn)	–	29.0	–	–	–	–
Cc1ccccc1-n1nc(-c2cccnc2)cc1C(=O)NN	–	–	–	–	–	–
COCCOC(=O)c1[nH]c2c(c1C)C(=O)CC(c1ccc(OC)c(OC)c1)C2 (stereo not drawn)	–	–	–	–	–	–
ClCCn1c(CCl)nc2ccc(Cl)cc21	–	–	–	–	–	–
COc1ccc(CCNc2ncnc3sccc23)cc1OC	–	39.7	17.4	33.5	–	–
Cc1ccc(C)c(Cn2nc3c4ccccc4n(Cc4ccccc4)cc-3c2=O)c1	–	61.5	–	–	–	64.2
CC1(C)CC(NC(=O)COc2ccc3c4c(c(=O)oc3c2)CCCC4)CC(C)(C)N1	–	–	–	–	–	–
N#Cc1ccsc1NC(=O)c1ccc(Cl)c([N+](=O)[O-])c1	–	–	19	–	–	–
Cc1c(-n2cc(C(=O)c3cc(F)ccc3O)cc(C#N)c2=O)c(=O)n(-c2ccccc2)n1C	–	–	–	–	–	–
C[N+]1(C)CCC(=C(c2ccccc2)c2ccccc2)CC1	–	97.7	–	–	–	–
OC(C#CCN1CCCC1)c1ccccc1 (stereo not drawn)	–	–	–	–	–	–
Cc1cc(C)nc(NS(=O)(=O)c2ccc(NC(=O)Cc3ccccc3F)cc2)n1	–	–	–	–	–	–
O=C(c1cccc(Cl)c1)N1CCN(c2ccccn2)CC1	–	–	–	–	–	–
Cc1cc(N2CCN(C)CC2)ccc1NC(=O)c1cccc(S(=O)(=O)N2CCc3ccccc3C2)c1	–	79	–	–	–	–
N=c1occ(C(=O)c2cc(F)ccc2O)cc1C(=O)NC1CCCCC1	–	–	–	23.7	–	–
CN(C)c1ccc(CNc2nc3cc(-c4ccc(F)cc4)sc3c(=O)n2C)cc1	–	–	–	–	–	–
O=C(OCc1nc2ccccc2[n+]([O-])c1C(=O)c1ccccc1)c1ccco1	–	–	–	24.2	–	–
C=CCNC(=S)N1CCC(Cc2ccccc2)CC1	–	–	–	–	–	–
C=CCn1c(C)c(C(C)=O)c(N2CCCC2)nc1=S	–	98	–	–	–	–
Cc1ccccc1NC1=NCC(c2ccc([N+](=O)[O-])cc2)S1 (stereo not drawn)	–	–	19	–	–	–
Cc1cccc(Nc2nc(-c3c(C)nc4ccccn34)cs2)c1	–	37.0	–	–	–	–
O=c1[nH][nH]c2c1C(C1CCCCC1)OC(C1CCCCC1)C2 (stereo not drawn)	–	·	–	–	·	·
